Hit rate of the full screen: of about 3,200 compounds, about 300 (9.4%) showed activity. The list comes from a sample in which actives are over-represented; it also holds similar structures and randomly drawn compounds.
Tested on: A673/TR/shEF
Experiment: cell viability (LOESS-normalised, relative to median of negative controls) (log2 ratio); higher = more viable cells (less compound effect), active = hit call of the paper (over 3 MAD below the median)
Settings: treatment time: 72 h
Outline: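 Doxycycline, present or absent from 24 h before compounds, was used to induce EWS-FLI1 shRNA knockdown in A673/TR/shEF Ewing sarcoma cells at 1,500 per well in 384-well plates. Cells then received library compounds at two or more concentrations, or DMSO controls, for three days. Viability was measured by CellTiter-Glo luminescence on an Envision reader, and per-plate LOESS correction, division by the negative-control median and log2 transformation followed.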

[1] = 0.25 µM, library screen: screen1, EWS-FLI1 expression: high (no doxycycline)
[2] = 0.25 µM, library screen: screen1, EWS-FLI1 expression: low (doxycycline-induced shRNA knockdown)
[3] = 2.5 µM, library screen: screen1, EWS-FLI1 expression: high (no doxycycline)
[4] = 2.5 µM, library screen: screen1, EWS-FLI1 expression: low (doxycycline-induced shRNA knockdown)
[5] = 0.25 µM, library screen: screen2, EWS-FLI1 expression: high (no doxycycline)
[6] = 0.25 µM, library screen: screen2, EWS-FLI1 expression: low (doxycycline-induced shRNA knockdown)
[7] = 2.5 µM, library screen: screen2, EWS-FLI1 expression: high (no doxycycline)
[8] = 2.5 µM, library screen: screen2, EWS-FLI1 expression: low (doxycycline-induced shRNA knockdown)
[9] = 0.025 µM, library screen: screen1, EWS-FLI1 expression: high (no doxycycline)
[10] = 0.025 µM, library screen: screen1, EWS-FLI1 expression: low (doxycycline-induced shRNA knockdown)
[11] = 25 µM, library screen: screen1, EWS-FLI1 expression: high (no doxycycline)
[12] = 25 µM, library screen: screen1, EWS-FLI1 expression: low (doxycycline-induced shRNA knockdown)

CC1(C)C(=O)C=C[C@]2(C)C3CC[C@@]4(C)[C@H](c5ccoc5)OC(=O)[C@H]5O[C@]54[C@]3(C)C(=O)C[C@@H]12 (stereo partly drawn)
cell viability (log2) [1]: 0.0539 (inactive) | cell viability (log2) [2]: 0.0813 (inactive) | cell viability (log2) [3]: 0.0765 (inactive) | cell viability (log2) [4]: 0.119 (inactive)

Cc1cc(=O)oc2cc(O)c(O)cc12
cell viability (log2) [1]: -0.0238 (inactive) | cell viability (log2) [2]: 0.0536 (inactive) | cell viability (log2) [3]: 0.00784 (inactive) | cell viability (log2) [4]: 0.0751 (inactive)

Cc1cc(=O)oc2c(O)c(O)ccc12
cell viability (log2) [1]: -0.0965 (active) | cell viability (log2) [2]: -0.0218 (inactive) | cell viability (log2) [3]: 0.0459 (inactive) | cell viability (log2) [4]: 0.107 (inactive)

Cc1cc(=O)oc2cc(O)ccc12
cell viability (log2) [1]: 0.129 (inactive) | cell viability (log2) [2]: 0.0733 (inactive) | cell viability (log2) [3]: 0.103 (inactive) | cell viability (log2) [4]: -0.0344 (inactive)

N#CC1=C(N)Oc2cc(N)ccc2C1c1ccc(OCc2ccccc2)cc1 (stereo not drawn)
cell viability (log2) [1]: 0.04 (inactive) | cell viability (log2) [2]: 0.0479 (inactive) | cell viability (log2) [3]: 0.099 (inactive) | cell viability (log2) [4]: 0.204 (inactive)

CC(C)C[C@H](N)CSSC[C@@H](N)CC(C)C
cell viability (log2) [5]: 0.107 (inactive) | cell viability (log2) [6]: 0.1 (inactive) | cell viability (log2) [7]: 0.104 (inactive) | cell viability (log2) [8]: 0.0902 (inactive)

CCCCOCCOC(=O)CCCOc1ccc(Cl)cc1Cl
cell viability (log2) [1]: 0.0256 (inactive) | cell viability (log2) [2]: 0.038 (inactive) | cell viability (log2) [3]: 0.0946 (inactive) | cell viability (log2) [4]: 0.127 (inactive)

CN(C)CCCn1cc(C2=C(c3c[nH]c4ccccc34)C(=O)NC2=O)c2ccccc21
cell viability (log2) [9]: 0.176 (inactive) | cell viability (log2) [10]: 0.147 (inactive) | cell viability (log2) [1]: 0.197 (inactive) | cell viability (log2) [2]: 0.193 (inactive) | cell viability (log2) [3]: -0.136 (active) | cell viability (log2) [4]: 0.291 | cell viability (log2) [11]: -0.422 (active) | cell viability (log2) [12]: 0.0609 (inactive)

Cn1cc(C2=C(c3ccc(Cl)cc3Cl)C(=O)NC2=O)c2ccccc21
cell viability (log2) (0.103 µM, library screen: screen3, EWS-FLI1 expression: high (no doxycycline)): 0.039 (inactive) | cell viability (log2) (0.103 µM, library screen: screen3, EWS-FLI1 expression: low (doxycycline-induced shRNA knockdown)): 0.0193 (inactive) | cell viability (log2) (0.308 µM, library screen: screen3, EWS-FLI1 expression: high (no doxycycline)): 0.0253 (inactive) | cell viability (log2) (0.308 µM, library screen: screen3, EWS-FLI1 expression: low (doxycycline-induced shRNA knockdown)): 0.0244 (inactive) | cell viability (log2) (0.926 µM, library screen: screen3, EWS-FLI1 expression: high (no doxycycline)): 0.0632 (inactive) | cell viability (log2) (0.926 µM, library screen: screen3, EWS-FLI1 expression: low (doxycycline-induced shRNA knockdown)): 0.00111 (inactive) | cell viability (log2) (2.8 µM, library screen: screen3, EWS-FLI1 expression: high (no doxycycline)): 0.0516 (inactive) | cell viability (log2) (2.8 µM, library screen: screen3, EWS-FLI1 expression: low (doxycycline-induced shRNA knockdown)): -0.00589 (inactive) | cell viability (log2) (8.3 µM, library screen: screen3, EWS-FLI1 expression: high (no doxycycline)): 0.0741 (inactive) | cell viability (log2) (8.3 µM, library screen: screen3, EWS-FLI1 expression: low (doxycycline-induced shRNA knockdown)): 0.0603 (inactive) | cell viability (log2) (25 µM, library screen: screen3, EWS-FLI1 expression: high (no doxycycline)): 0.04 (inactive) | cell viability (log2) (25 µM, library screen: screen3, EWS-FLI1 expression: low (doxycycline-induced shRNA knockdown)): 0.0754 (inactive)

Cn1cc(C2=C(c3cn(CCCSC(=N)N)c4ccccc34)C(=O)NC2=O)c2ccccc21
cell viability (log2) [9]: 0.0502 (inactive) | cell viability (log2) [10]: 0.0613 (inactive) | cell viability (log2) [1]: -0.0731 (inactive) | cell viability (log2) [2]: 0.0259 (inactive) | cell viability (log2) [3]: -1.27 (active) | cell viability (log2) [4]: -0.615 (active) | cell viability (log2) [11]: -4.25 (active) | cell viability (log2) [12]: -2.05 (active)

O=C(Nc1c(-c2ccccc2)nc2ccc(Cl)cn12)c1ccc(F)cc1
cell viability (log2) [1]: 0.0947 (inactive) | cell viability (log2) [2]: 0.0794 (inactive) | cell viability (log2) [3]: 0.184 (inactive) | cell viability (log2) [4]: -0.0685 (inactive)

NCC1OC(OC2C(N)CC(N)C(OC3OC(CO)C(O)C(N)C3O)C2O)C(O)C(O)C1O (stereo not drawn)
cell viability (log2) [1]: 0.121 (inactive) | cell viability (log2) [2]: -0.0254 (inactive) | cell viability (log2) [3]: 0.206 (inactive) | cell viability (log2) [4]: 0.0929 (inactive)

COC(=O)c1c(C)c2c(c(C)c1OC(C)=O)OC(=O)c1c(C)c(Cl)c(O)c(Cl)c1O2
cell viability (log2) [1]: 0.0664 (inactive) | cell viability (log2) [2]: 0.0141 (inactive) | cell viability (log2) [3]: 0.0918 (inactive) | cell viability (log2) [4]: 0.03 (inactive)

C[C@@H]1[C@H]2[C@H](O[C@@H]3O[C@H](CO)[C@@H](O)[C@H](O)[C@H]3O)OC=C(C(=O)O)[C@H]2C[C@@H]1O
cell viability (log2) [1]: 0.0698 (inactive) | cell viability (log2) [2]: 0.0626 (inactive) | cell viability (log2) [3]: 0.106 (inactive) | cell viability (log2) [4]: -0.0365 (inactive)

COc1cc(O)c(C)c(O)c1
cell viability (log2) [1]: 0.0455 (inactive) | cell viability (log2) [2]: 0.156 (inactive) | cell viability (log2) [3]: 0.0996 (inactive) | cell viability (log2) [4]: 0.176 (inactive)

COc1c(O)cc(O)cc1O
cell viability (log2) [1]: 0.0746 (inactive) | cell viability (log2) [2]: 0.0275 (inactive) | cell viability (log2) [3]: 0.127 (inactive) | cell viability (log2) [4]: 0.0739 (inactive)

COCc1cc(O)c(O)c(O)c1-c1c(COC)cc(O)c(O)c1O
cell viability (log2) [9]: 0.13 (inactive) | cell viability (log2) [10]: 0.0379 (inactive) | cell viability (log2) [1]: 0.161 (inactive) | cell viability (log2) [2]: -0.00717 (inactive) | cell viability (log2) [3]: -0.00977 (inactive) | cell viability (log2) [4]: 0.159 (inactive) | cell viability (log2) [11]: -4.25 (active) | cell viability (log2) [12]: -2.42 (active)

CC(=O)c1c(C(C)=O)c(C)n(-c2cc(C)cc(C)c2)c1C
cell viability (log2) [1]: 0.0993 (inactive) | cell viability (log2) [2]: 0.13 (inactive) | cell viability (log2) [3]: 0.0722 (inactive) | cell viability (log2) [4]: 0.0963 (inactive)

CC(C)N1C(=O)C(=Cc2ccc(F)cc2)SC1=S
cell viability (log2) [1]: 0.0751 (inactive) | cell viability (log2) [2]: 0.059 (inactive) | cell viability (log2) [3]: 0.129 (inactive) | cell viability (log2) [4]: -0.0496 (inactive)

O=S(=O)(c1cccc2c(Cl)cccc12)N1CCCNCC1
cell viability (log2) [9]: 0.198 (inactive) | cell viability (log2) [10]: -0.106 (inactive) | cell viability (log2) [1]: 0.179 (inactive) | cell viability (log2) [2]: -0.113 (inactive) | cell viability (log2) [5]: 0.275 (inactive) | cell viability (log2) [6]: 0.144 (inactive) | cell viability (log2) [3]: -0.211 (active) | cell viability (log2) [4]: -0.13 (inactive) | cell viability (log2) [7]: 0.128 (inactive) | cell viability (log2) [8]: 0.122 (inactive) | cell viability (log2) [11]: -0.331 (active) | cell viability (log2) [12]: -0.103 (inactive)
